# Results published in PubChem BioAssay (NCI).
# The panel holds about 79,000 compounds, 15% with a hit somewhere; the sample as a whole holds those more often. Values without a mark were called inactive. Calls of active or inactive are those of the source. Cut-off read from the data, not from the text of the source: active = growth inhibition above about 70%; inactive = the rest.
# Key:
# [1] = NCI Yeast Anticancer Drug Screen. Data for the rad52 strain (AID 147);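 note: 0% = growth of vehicle-treated control cultures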; conditions: S. cerevisiae rad52 mutant growth inhibition, stronger effect = higher value
# In short: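 Here a repair-compromised yeast strain receives each compound; its growth is then quantified and normalised to vehicle-only controls.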
# [2] = NCI Yeast Anticancer Drug Screen. Data for the wt1 strain (AID 149);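 note: 0% = growth of vehicle-treated wt1 cultures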; conditions: S. cerevisiae wt1 strain (SPY 50644) growth inhibition, stronger effect = higher value
# In short: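 Measured: growth of wt1 yeast under compound versus vehicle treatment, reported as inhibition.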
# [3] = NCI Yeast Anticancer Drug Screen. Data for the rad50EPP+ strain (AID 151);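 note: 0% = growth of vehicle-treated control cultures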; conditions: S. cerevisiae rad50 mutant strain, stronger effect = higher value
# In short: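 Read-out is yeast growth inhibition relative to vehicle; cells used were the rad50EPP+ strain.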
# [4] = NCI Yeast Anticancer Drug Screen. Data for the mgt1 strain (AID 153); conditions: S. cerevisiae mgt1 mutant growth inhibition, stronger effect = higher value
# In short: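 Measured: inhibition of mgt1 yeast growth by compound, normalized to vehicle-treated cultures.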
# [5] = NCI Yeast Anticancer Drug Screen. Data for the rad50 strain (AID 155);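 note: 0% = growth of vehicle-only cultures of the same strain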; conditions: S. cerevisiae rad50 strain growth inhibition, stronger effect = higher value
# In short: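 Growth of the mutant yeast was measured after compound exposure and referenced to vehicle-treated cultures.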
# [6] = NCI Yeast Anticancer Drug Screen. Data for the mec2-1 strain (AID 157); conditions: S. cerevisiae mec2-1 strain, stronger effect = higher value
# In short: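 Using mec2-1 yeast: add compound, measure growth, express inhibition versus vehicle-treated cultures.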
# [7] = NCI Yeast Anticancer Drug Screen. Data for the rad14 strain (AID 159);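 note: 0% = growth of vehicle-treated control cultures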; conditions: S. cerevisiae rad14 strain growth inhibition, stronger effect = higher value
# In short: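 Here, inhibition of yeast growth was measured after compound exposure, using a strain with a genetic defect in DNA damage repair and vehicle-treated cultures as the reference.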
# [8] = NCI Yeast Anticancer Drug Screen. Data for the sgs1 mgt1 strain (AID 161);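 note: 0% = growth of cultures given vehicle only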; conditions: S. cerevisiae sgs1 mgt1 strain, stronger effect = higher value
# In short: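 Compounds are added to genetically altered yeast, and growth is compared with cultures given vehicle alone to give percent inhibition.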
# [9] = NCI Yeast Anticancer Drug Screen. Data for the cln2 rad14 strain (AID 165);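 note: 0% = growth equal to vehicle treated cultures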; conditions: S. cerevisiae cln2 rad14 strain, stronger effect = higher value
# In short: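 Yeast strain cln2 rad14, bearing defects in cell cycle control and DNA repair, serves as the test system; values reflect growth inhibition compared with vehicle.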
# [10] = NCI Yeast Anticancer Drug Screen. Data for the bub3 strain (AID 167); conditions: S. cerevisiae bub3 mutant strain, stronger effect = higher value
# In short: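 Whole-cell yeast assay. The mutant strain was incubated with compounds, and growth inhibition was determined by comparison with vehicle-treated cells.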
# [11] = NCI Yeast Anticancer Drug Screen. Data for the wt2 strain (AID 169);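 note: 0% = growth of vehicle-treated yeast cultures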; conditions: S. cerevisiae wt2 strain growth inhibition, stronger effect = higher value
# In short: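 Treated yeast vs. vehicle-treated yeast: growth inhibition determined.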
# [12] = NCI Yeast Anticancer Drug Screen. Data for the sgs1 strain (AID 173);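 note: 0% = growth of vehicle-only control cultures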; conditions: S. cerevisiae sgs1 mutant, stronger effect = higher value
# In short: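 A genetically defined yeast mutant is incubated with the test compound, and its growth is compared to that of the same strain given vehicle.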
# [13] = NCI Yeast Anticancer Drug Screen. Data for the mlh1 rad18 strain (AID 175); conditions: S. cerevisiae mlh1 rad18 strain growth inhibition, stronger effect = higher value
# In short: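 Steps: expose repair-defective yeast to compound; measure growth; express inhibition against vehicle-treated controls.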
# [14] = NCI Yeast Anticancer Drug Screen. Data for the rad18 strain (AID 177); conditions: S. cerevisiae rad18 mutant growth inhibition, stronger effect = higher value
# In short: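 Measured value is growth inhibition of a yeast strain bearing a DNA repair alteration, referenced to vehicle-treated cells.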
# [15] = NCI Yeast Anticancer Drug Screen. Data for the CLN2oe strain (AID 163);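 note: 0% = growth of vehicle-only control cultures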; conditions: S. cerevisiae CLN2oe strain, stronger effect = higher value
# In short: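 Whole-cell yeast growth assay. A strain engineered for altered cell-cycle control received compound, and inhibition relative to vehicle-treated cultures was recorded.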
# [16] = NCI Yeast Anticancer Drug Screen. Data for the mlh1 strain (AID 171);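 note: 0% = growth of vehicle-treated control cultures of the same strain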; conditions: S. cerevisiae mlh1 strain growth inhibition, stronger effect = higher value
# In short: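 A yeast strain with a defined genetic lesion serves as the test organism. Cultures receive compound or vehicle, and growth is measured.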
# [17] = at 5.0 µM (retest, dose inferred, filed as 0.5)
# [18] = at 50.0 µM (retest, dose inferred, filed as 5.0)
compound,measurement,setting,value
Cc1cccc2c(NCCCN(C)C)c3c([N+](=O)[O-])ccc(C)c3nc12,growth inhibition,[1]; at 1.2 µM,76% (active)
same,growth inhibition,[1]; at 3.7 µM,91% (active)
same,growth inhibition,[1]; at 11.0 µM,94% (active)
same,growth inhibition,[1]; at 33.0 µM,97% (active)
same,growth inhibition,[1]; at 100.0 µM,97% (active)
same,growth inhibition,[2]; at 1.2 µM,5%
same,growth inhibition,[2]; at 3.7 µM,13%
same,growth inhibition,[2]; at 11.0 µM,39%
same,growth inhibition,[2]; at 33.0 µM,95% (active)
same,growth inhibition,[2]; at 100.0 µM,97% (active)
same,growth inhibition,[3]; at 1.2 µM,29%
same,growth inhibition,[3]; at 3.7 µM,55%
same,growth inhibition,[3]; at 11.0 µM,85% (active)
same,growth inhibition,[3]; at 33.0 µM,94% (active)
same,growth inhibition,[3]; at 100.0 µM,95% (active)
same,growth inhibition,[4]; at 1.2 µM,8%
same,growth inhibition,[4]; at 3.7 µM,20%
same,growth inhibition,[4]; at 11.0 µM,69%
same,growth inhibition,[4]; at 33.0 µM,98% (active)
same,growth inhibition,[4]; at 100.0 µM,98% (active)
same,growth inhibition,[5]; at 1.2 µM,54%
same,growth inhibition,[5]; at 3.7 µM,79% (active)
same,growth inhibition,[5]; [17],1%
same,growth inhibition,[5]; at 11.0 µM,92% (active)
same,growth inhibition,[5]; at 33.0 µM,94% (active)
same,growth inhibition,[5]; [18],78% (active)
same,growth inhibition,[5]; at 50.0 µM,97.8% (active)
same,growth inhibition,[5]; at 100.0 µM,96% (active)
same,growth inhibition,[6]; at 1.2 µM,22%
same,growth inhibition,[6]; at 3.7 µM,61%
same,growth inhibition,[6]; [17],-2%
same,growth inhibition,[6]; at 11.0 µM,96% (active)
same,growth inhibition,[6]; at 33.0 µM,98% (active)
same,growth inhibition,[6]; [18],11%
same,growth inhibition,[6]; at 50.0 µM,96.9% (active)
same,growth inhibition,[6]; at 100.0 µM,98% (active)
same,growth inhibition,[7]; at 1.2 µM,98% (active)
same,growth inhibition,[7]; at 3.7 µM,98% (active)
same,growth inhibition,[7]; at 11.0 µM,99% (active)
same,growth inhibition,[7]; at 33.0 µM,99% (active)
same,growth inhibition,[7]; at 100.0 µM,98% (active)
same,growth inhibition,[8]; [17],12%
same,growth inhibition,[8]; [18],46%
same,growth inhibition,[8]; at 50.0 µM,96.8% (active)
same,growth inhibition,[9]; [17],49%
same,growth inhibition,[9]; [18],95% (active)
same,growth inhibition,[9]; at 50.0 µM,91% (active)
same,growth inhibition,[10]; at 1.2 µM,-8%
same,growth inhibition,[10]; at 3.7 µM,-6%
same,growth inhibition,[10]; [17],-24%
same,growth inhibition,[10]; at 11.0 µM,16%
same,growth inhibition,[10]; at 33.0 µM,90% (active)
same,growth inhibition,[10]; [18],97% (active)
same,growth inhibition,[10]; at 50.0 µM,72.2% (active)
same,growth inhibition,[10]; at 100.0 µM,96% (active)
same,growth inhibition,[11]; at 1.2 µM,4%
same,growth inhibition,[11]; at 3.7 µM,15%
same,growth inhibition,[11]; at 11.0 µM,49%
same,growth inhibition,[11]; at 33.0 µM,95% (active)
same,growth inhibition,[11]; at 100.0 µM,97% (active)
same,growth inhibition,[12]; at 1.2 µM,85% (active)
same,growth inhibition,[12]; at 3.7 µM,92% (active)
same,growth inhibition,[12]; at 11.0 µM,95% (active)
same,growth inhibition,[12]; at 33.0 µM,98% (active)
same,growth inhibition,[12]; at 100.0 µM,98% (active)
same,growth inhibition,[13]; [17],12%
same,growth inhibition,[13]; [18],61%
same,growth inhibition,[13]; at 50.0 µM,97.1% (active)
same,growth inhibition,[14]; at 1.2 µM,96% (active)
same,growth inhibition,[14]; at 3.7 µM,96% (active)
same,growth inhibition,[14]; at 11.0 µM,96% (active)
same,growth inhibition,[14]; at 33.0 µM,96% (active)
same,growth inhibition,[14]; at 100.0 µM,96% (active)
CCCCCCCCCC(=O)N(CCC)CCC,growth inhibition,[1]; at 1.2 µM,-11%
same,growth inhibition,[1]; at 3.7 µM,-15%
same,growth inhibition,[1]; at 11.0 µM,-19%
same,growth inhibition,[1]; at 33.0 µM,42%
same,growth inhibition,[1]; at 100.0 µM,96% (active)
same,growth inhibition,[2]; at 1.2 µM,-10%
same,growth inhibition,[2]; at 3.7 µM,-10%
same,growth inhibition,[2]; at 11.0 µM,-17%
same,growth inhibition,[2]; at 33.0 µM,79% (active)
same,growth inhibition,[2]; at 100.0 µM,98% (active)
same,growth inhibition,[3]; at 1.2 µM,1%
same,growth inhibition,[3]; at 3.7 µM,9%
same,growth inhibition,[3]; at 11.0 µM,11%
same,growth inhibition,[3]; at 33.0 µM,43%
same,growth inhibition,[3]; at 100.0 µM,77% (active)
same,growth inhibition,[4]; at 1.2 µM,-14%
same,growth inhibition,[4]; at 3.7 µM,-20%
same,growth inhibition,[4]; at 11.0 µM,-25%
same,growth inhibition,[4]; at 33.0 µM,0%
same,growth inhibition,[4]; at 100.0 µM,96% (active)
same,growth inhibition,[5]; at 1.2 µM,2%
same,growth inhibition,[5]; at 3.7 µM,-8%
same,growth inhibition,[5]; [17],97% (active)
same,growth inhibition,[5]; at 11.0 µM,-2%
same,growth inhibition,[5]; at 33.0 µM,48%
same,growth inhibition,[5]; [18],96% (active)
same,growth inhibition,[5]; at 50.0 µM,90.9% (active)
same,growth inhibition,[5]; at 100.0 µM,97% (active)
same,growth inhibition,[6]; at 1.2 µM,-4%
same,growth inhibition,[6]; at 3.7 µM,1%
same,growth inhibition,[6]; [17],97% (active)
same,growth inhibition,[6]; at 11.0 µM,-15%
same,growth inhibition,[6]; at 33.0 µM,73% (active)
same,growth inhibition,[6]; [18],98% (active)
same,growth inhibition,[6]; at 50.0 µM,93.3% (active)
same,growth inhibition,[6]; at 100.0 µM,97% (active)
same,growth inhibition,[7]; at 1.2 µM,-9%
same,growth inhibition,[7]; at 3.7 µM,-6%
same,growth inhibition,[7]; at 11.0 µM,-15%
same,growth inhibition,[7]; at 33.0 µM,29%
same,growth inhibition,[7]; at 100.0 µM,97% (active)
same,growth inhibition,[15]; at 1.2 µM,3%
same,growth inhibition,[15]; at 3.7 µM,-2%
same,growth inhibition,[15]; at 11.0 µM,0%
same,growth inhibition,[15]; at 33.0 µM,45%
same,growth inhibition,[15]; at 100.0 µM,98% (active)
same,growth inhibition,[9]; [17],48%
same,growth inhibition,[9]; [18],65%
same,growth inhibition,[9]; at 50.0 µM,91.1% (active)
same,growth inhibition,[10]; at 1.2 µM,-29%
same,growth inhibition,[10]; at 3.7 µM,-27%
same,growth inhibition,[10]; [17],-7%
same,growth inhibition,[10]; at 11.0 µM,-37%
same,growth inhibition,[10]; at 33.0 µM,67%
same,growth inhibition,[10]; [18],73% (active)
same,growth inhibition,[10]; at 50.0 µM,92% (active)
same,growth inhibition,[10]; at 100.0 µM,97% (active)
same,growth inhibition,[11]; at 1.2 µM,-5%
same,growth inhibition,[11]; at 3.7 µM,-2%
same,growth inhibition,[11]; at 11.0 µM,-10%
same,growth inhibition,[11]; at 33.0 µM,49%
same,growth inhibition,[11]; at 100.0 µM,97% (active)
same,growth inhibition,[16]; at 1.2 µM,2%
same,growth inhibition,[16]; at 3.7 µM,-15%
same,growth inhibition,[16]; at 11.0 µM,-13%
same,growth inhibition,[16]; at 33.0 µM,41%
same,growth inhibition,[16]; at 100.0 µM,96% (active)
same,growth inhibition,[12]; at 1.2 µM,-4%
same,growth inhibition,[12]; at 3.7 µM,-9%
same,growth inhibition,[12]; at 11.0 µM,-17%
same,growth inhibition,[12]; at 33.0 µM,73% (active)
same,growth inhibition,[12]; at 100.0 µM,98% (active)
same,growth inhibition,[13]; [17],99% (active)
same,growth inhibition,[13]; [18],99% (active)
same,growth inhibition,[13]; at 50.0 µM,90.3% (active)
same,growth inhibition,[14]; at 1.2 µM,15%
same,growth inhibition,[14]; at 3.7 µM,21%
same,growth inhibition,[14]; at 11.0 µM,15%
same,growth inhibition,[14]; at 33.0 µM,68%
same,growth inhibition,[14]; at 100.0 µM,98% (active)
